According to PubChem BioAssay (NCATS):
Records with an inconclusive call do not appear. Active and inactive are the calls of the source. Calls come from the whole dose curve; as a rule, active = well fitted curve in the direction sought with a large enough effect; inconclusive = small, poorly fitted or top-dose-only effect, or another doubt; inactive = no such curve, though single readings can be large or run the other way.

test: Cytometric Cell-Based qHTS for Inhibitors of the mTORC1 Signaling Pathway in MEF (Tsc2-/-, p53-/-) Cells (AID 2660); details: mTORC1 pathway cytometry; series mostly up to 38.3 µM; activity change, negative = inhibition: at the top concentration;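 note: percent of cells above a phospho-rpS6 to PI ratio cutoff in each well; plate controls were DMSO for no effect and rapamycin for full effect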
In short: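 Tsc2-/-, p53-/- MEFs (empty vector) exposed to compound 24 h at 37 C, fixed, stained with Alexa-488 anti-phospho-rpS6 Ser235/236 and propidium iodide. Acumen laser scanning; phospho-S6/PI ratio thresholded against 7.5 nM rapamycin, reported as % positive cells.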

**Q.** For Cc1nn(-c2ccccc2)c(C)c1/C=N/N1CCN(Cc2ccccc2)CC1, which “activity change, negative = inhibition” value is on record?
**A.** Its value is -1.75% (inactive).

**Q.** For COC(=O)C1=CO[C@@H](O)[C@@H]2C(CO)=CC[C@H]12, which “activity change, negative = inhibition” value is on record?
**A.** The value was 7.27% (inactive).

**Q.** With Clc1ccc2c(c1)N=C(N1CCNCC1)c1ccccc1N2 as the compound, how does the “activity change, negative = inhibition” value read?
**A.** The value was 7.68% (inactive).

**Q.** With N[C@@H](Cn1ccc(=O)c(O)c1)C(=O)O as the compound, how does the “activity change, negative = inhibition” value read?
**A.** The value was 4.45% (inactive).

**Q.** With CCN(CC)CCNC(=O)c1ccc(NS(C)(=O)=O)cc1 as the compound, how does the “activity change, negative = inhibition” value read?
**A.** Its value is 3.98% (inactive).

**Q.** For Nc1ncnc2n[nH]c(Nc3ccc(F)cc3)c12, which “activity change, negative = inhibition” value is on record?
**A.** The value was 8.76% (inactive).

**Q.** For O=C1NC(=O)/C(=C/c2ccc3c(c2)OC(F)(F)O3)S1, which “activity change, negative = inhibition” value is on record?
**A.** The value was 4.97% (inactive).
